These results are taken from PubChem BioAssay (Tox21).

Unmarked numbers belong to inactive results. Inconclusive results are not listed. The source made the active and inactive calls. Unless noted, calls follow the shape of the full dose curve.

A short description of assay [1]: qHTS assay to identify small molecule agonists of the sonic hedgehog signaling (Shh) pathway (AID 1259368).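 Also: NIH/3T3-derived 3T3Gli1-Luc cells carrying a stable Gli1-driven firefly luciferase reporter; series mostly up to about 92 µM; nearly all actives have a fitted effect of over 15% in size.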 An outline of the steps:
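Quantitative high-throughput format using a Gli1-driven firefly luciferase reporter line derived from NIH/3T3 cells. After a 24 hr compound treatment at 37 C and 5% CO2, luminescence reported Gli1 response element activity.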

Assay [2] is described as follows: qHTS assay to identify small molecule antagonists of the sonic hedgehog signaling (Shh) pathway (AID 1259369). Also: nearly all actives have a fitted effect of over 45% in size. The procedure, abridged:
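Stable Gli1-Luc reporter NIH/3T3 clone; quantitative HTS in stimulated mode with conditioned medium. Luminescence measured after 24hr compound treatment at 37 C.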
(In general: Quantitative high-throughput screening tests each substance at several concentrations.)

Assay [3] concerns the target Estrogen receptor beta (Homo sapiens) (UniProt Q92731). The assay is described as follows: qHTS assay to identify small molecule agonists of the estrogen receptor beta (ER-beta) signaling pathway (AID 1259377; active = well fitted activation curve with a large enough effect in the signal ratio in the repeat runs, not every such curve was filed as active; the % refers to the signal ratio). An outline of the steps: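 In HEK293T cells bearing a UAS-beta-lactamase reporter under ER-beta control, DMSO-delivered compounds were incubated for 16 hr at 37C. Activity was detected as fluorescence 2 hours after LiveBLAzer B/G FRET substrate addition.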

For assay [4] the target is unchanged. The assay is described as follows: qHTS assay to identify small molecule antagonists of the estrogen receptor beta (ER-beta) signaling pathway (AID 1259378; active = well fitted inhibition curve with a large enough effect in the signal ratio in the repeat runs, not every such curve was filed as active; the % refers to the signal ratio). An outline of the steps:
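ER-beta-UAS-bla HEK293T cells in 2% charcoal-stripped FBS medium treated with compound plus 1nM final 17-beta-estradiol for 16 hr at 37C. Beta-lactamase reporter read by FRET substrate fluorescence after 2 hours at room temperature.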

Assay [5] in a line: qHTS assay to identify small molecule agonists of the androgen receptor (AR) signaling pathway in the presence of an antagonist - cell viability counter screen (AID 1259379; active = well fitted curve in the direction sought with a large enough effect in the repeat runs; an effect the other way counts as inactive or inconclusive;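 also: MDA-kb2 human breast cancer cells carrying an MMTV luciferase reporter; series mostly up to about 92 µM; nearly all actives have a fitted effect of over 25% in size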). An outline of the steps:
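Nilutamide-containing (3.0uM final) MDA-kb2 cultures, 3,000 cells/well, were treated with compounds across 15 concentrations. After 16 hr at 37C with no CO2, cell viability was determined by CellTiter-Fluor fluorescence in the luciferase assay wells.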

Assay [6] can be described thus: qHTS assay to identify small molecule agonists of the estrogen receptor beta (ER-beta) signaling pathway - cell viability counter screen (AID 1259380; active = well fitted curve in the direction sought with a large enough effect in the repeat runs; an effect the other way counts as inactive or inconclusive; also: nearly all actives have a fitted effect of over 30% in size; also: potency is read from the fitted curve at half-maximal effect). An outline of the steps:
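Steps: plate ER-beta-UAS-bla HEK293T cells, rest 6 hr; add compounds in DMSO; incubate 16 hr at 37C, 5% CO2; add FRET substrate 2 hr; add CellTiter-Glo, wait 30 min at room temperature; read luminescence.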

Assay [7] can be described thus: qHTS assay to identify small molecule antagonists of the estrogen receptor beta (ER-beta) signaling pathway - cell viability counter screen (AID 1259382; active = well fitted curve in the direction sought with a large enough effect in the repeat runs; an effect the other way counts as inactive or inconclusive; also: series mostly up to about 92 µM; nearly all actives have a fitted effect of over 55% in size). The procedure, abridged: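 Viability is scored by CellTiter-Glo luminescence (30 min, room temperature) in ER-beta-UAS-bla HEK293T wells already read for reporter fluorescence. Compound exposure lasts 16 hr at 37C alongside 1nM 17-beta-estradiol in charcoal-stripped serum medium.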

Assay [8] concerns the target Estrogen receptor (Homo sapiens) (UniProt P03372). The assay is described as follows: qHTS assay to identify small molecule agonists of the estrogen receptor alpha (ER-alpha) signaling pathway in the presence of an antagonist (AID 1259383). Also: top concentration of the series differs between compounds; nearly all actives have a fitted effect of over 15% in size. The procedure, abridged:
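Readout was ERE-driven luciferase luminescence in VM7Luc4E2 cells, which express full-length ER-alpha endogenously. Compounds were tested at 15 concentrations for 22hr alongside 10.0nM ICI-182,780 (final concentration).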

Assay [9] can be described thus: qHTS assay to identify small molecule agonists or antagonists of the thyroid stimulating hormone receptor (TSHR) signaling pathway - wild type cell line counter screen (AID 1259384). An outline of the steps:
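Wild-type Hek293 cells, 800/well, 18 h at 37C, then compound with Ro20-1724 for 30 min RT. cAMP by HTRF (cAMP-d2/anti-cAMP cryptate), 1 h RT, fluorescence read. 15 concentrations, triplicates.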

Assay [10] concerns the target Thyrotropin receptor (Homo sapiens) (UniProt P16473). The assay is described as follows: qHTS assay to identify small molecule antagonists of the thyroid stimulating hormone receptor (TSHR) signaling pathway (AID 1259385). Also: nearly all actives have a fitted effect of over 20% in size. An outline of the steps:
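TSHR-HEK293 cells (800/well) plated 18 h, then compounds with Ro20-1724 and TSH at 1.5 ng/mL final, 30 min at room temperature. cAMP quantified by HTRF (cAMP-d2/anti-cAMP-cryptate, 1 h); 15 concentrations in triplicate.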

A short description of assay [11]: qHTS assay to identify small molecule agonists of the estrogen receptor alpha (ER-alpha) signaling pathway in the presence of an antagonist - cell viability counter screen (AID 1259386; active = well fitted curve in the direction sought with a large enough effect in the repeat runs; an effect the other way counts as inactive or inconclusive;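 also: series mostly up to about 92 µM; cells exposed to compounds for 22 h at 37 °C before the viability read; nearly all actives have a fitted effect of over 30% in size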). An outline of the steps: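 In this counter screen, compound effects on VM7Luc4E2 viability were tested in the presence of the antagonist ICI-182,780 at 10.0nM final. Compounds were dosed at 15 concentrations, exposure lasted 22hr, and the CellTiter-Fluor signal was read.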

For assay [12], the target named is Progesterone receptor (Homo sapiens) (UniProt P06401). Description: qHTS assay to identify small molecule agonists of the progesterone receptor (PR) signaling pathway (AID 1346784). Also: nearly all actives have a fitted effect of over 30% in size. The procedure, abridged: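 Using charcoal-stripped serum (2%) to limit endogenous steroids, PR-UAS-bla HEK 293T cells received compounds for 16 hr at 37C after 6 hr plating; beta-lactamase FRET fluorescence was recorded following 2 hr substrate loading at room temperature.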
Chain of Progesterone receptor (Homo sapiens) (P06401 whole entry, looked up): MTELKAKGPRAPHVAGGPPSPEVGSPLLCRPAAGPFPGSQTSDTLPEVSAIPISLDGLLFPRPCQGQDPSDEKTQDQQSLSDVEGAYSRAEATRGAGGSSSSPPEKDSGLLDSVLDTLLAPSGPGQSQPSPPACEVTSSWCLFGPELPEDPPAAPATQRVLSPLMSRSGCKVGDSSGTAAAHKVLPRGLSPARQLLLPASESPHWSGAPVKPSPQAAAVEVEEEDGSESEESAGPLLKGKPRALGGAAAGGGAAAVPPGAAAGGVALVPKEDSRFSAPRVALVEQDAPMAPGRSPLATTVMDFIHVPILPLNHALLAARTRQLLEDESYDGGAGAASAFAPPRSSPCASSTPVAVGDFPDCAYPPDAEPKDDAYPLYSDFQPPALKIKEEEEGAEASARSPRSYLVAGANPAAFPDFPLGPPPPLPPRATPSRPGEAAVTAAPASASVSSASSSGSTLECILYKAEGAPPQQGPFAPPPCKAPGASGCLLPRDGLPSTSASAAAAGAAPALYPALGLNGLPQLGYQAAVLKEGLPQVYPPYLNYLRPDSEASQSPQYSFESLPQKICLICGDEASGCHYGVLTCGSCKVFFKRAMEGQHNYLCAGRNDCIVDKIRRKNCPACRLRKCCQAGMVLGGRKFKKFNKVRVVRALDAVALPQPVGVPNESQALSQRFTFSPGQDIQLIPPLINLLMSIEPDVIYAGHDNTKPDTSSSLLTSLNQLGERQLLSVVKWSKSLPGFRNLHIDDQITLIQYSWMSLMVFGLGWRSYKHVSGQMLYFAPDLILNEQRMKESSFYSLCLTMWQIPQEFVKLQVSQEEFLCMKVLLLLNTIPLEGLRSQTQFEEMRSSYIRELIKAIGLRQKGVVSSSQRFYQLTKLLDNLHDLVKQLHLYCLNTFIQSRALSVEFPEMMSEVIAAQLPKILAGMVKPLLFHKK

Assay [13] shares this target. Description: qHTS assay to identify small molecule antagonists of the progesterone receptor (PR) signaling pathway (AID 1346795; active = well fitted inhibition curve with a large enough effect in the signal ratio in the repeat runs, not every such curve was filed as active; the % refers to the signal ratio). The procedure, abridged:
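Inhibition of R5020-induced (1 nM final) beta-lactamase reporter signal in PR-UAS-bla HEK293T cells was scored by FRET fluorescence after overnight (16 hr) compound treatment.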

The nature of assay [14]: qHTS assay to identify small molecule agonists of the progesterone receptor (PR) signaling pathway - cell viability counter screen (AID 1346799). Also: nearly all actives have a fitted effect of over 45% in size. An outline of the steps:
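Cytotoxicity in PR-bla HEK293T cells: 16 h compound, 37C; CellTiter-Glo added post-FRET read; luminescence after 30 min RT.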

A short description of assay [15]: qHTS assay to identify small molecule agonists of the TGF-beta/Smad signaling pathway - cell viability counter screen (AID 1346829; active = well fitted curve in the direction sought with a large enough effect in the repeat runs; an effect the other way counts as inactive or inconclusive; also: top concentration of the series differs between compounds; nearly all actives have a fitted effect of over 45% in size). The procedure, abridged: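 HEK 293T SBE-bla line, 5 hr compound exposure at 37 C, multiplexed CellTiter-Glo viability read by luminescence.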
Assay [16] can be described thus: qHTS assay to identify small molecule agonists of the TGF-beta/Smad signaling pathway (AID 1346859; active = well fitted activation curve with a large enough effect in the signal ratio in the repeat runs, not every such curve was filed as active; the % refers to the signal ratio; also: series mostly up to about 77 µM). An outline of the steps:
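Stable Smad binding element-beta-lactamase HEK 293T cells; 5 hr compound exposure at 37 C under 5% CO2; 2 hr room-temperature substrate step; fluorescence excited at 405 nm, collected at 460 nm and 530 nm.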

The target in assay [17] is Thyrotropin-releasing hormone receptor (Homo sapiens) (UniProt P34981). Description: qHTS assay to identify small molecule antagonists of the thyrotropin-releasing hormone receptor (TRHR) signaling pathway (AID 1346877; active = well fitted inhibition curve with a large enough effect in the repeat runs, not every such curve was filed as active; also: series mostly up to about 51 µM). An outline of the steps:
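Kinetic fluorescence (3 min, 1 s resolution) following stimulation with TRH at 1 nM final; HEK293 cells bearing human TRHR; 5 min compound preincubation at RT; concentration-response over 15 points, triplicates.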

Assay [18] is described as follows: qHTS assay to identify small molecule antagonists of the TGF-beta/Smad signaling pathway - cell viability counter screen (AID 1346824; active = well fitted curve in the direction sought with a large enough effect in the repeat runs; an effect the other way counts as inactive or inconclusive; also: nearly all actives have a fitted effect of over 50% in size). The procedure, abridged: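 SBE-bla HEK 293T cells, incubated overnight, then compound plus 0.25 ng/mL TGF-beta1 (stock added) for 5 hr at 37 C. Viability was read in the same wells by CellTiter-Glo luminescence after 30 min at room temperature.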

Assay [19] in a line: qHTS assay to identify small molecule antagonists of the progesterone receptor (PR) signaling pathway - cell viability counter screen (AID 1346798; active = well fitted curve in the direction sought with a large enough effect in the repeat runs; an effect the other way counts as inactive or inconclusive; also: series mostly up to about 92 µM; nearly all actives have a fitted effect of over 50% in size). An outline of the steps:
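ATP content as viability readout: CellTiter-Glo luminescence, 30 min room temperature, in PR-UAS-bla HEK293T cells after 16 hr compound/R5020 treatment at 37C and 5% CO2.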

Chain of Estrogen receptor (Homo sapiens) (P03372 whole entry, looked up): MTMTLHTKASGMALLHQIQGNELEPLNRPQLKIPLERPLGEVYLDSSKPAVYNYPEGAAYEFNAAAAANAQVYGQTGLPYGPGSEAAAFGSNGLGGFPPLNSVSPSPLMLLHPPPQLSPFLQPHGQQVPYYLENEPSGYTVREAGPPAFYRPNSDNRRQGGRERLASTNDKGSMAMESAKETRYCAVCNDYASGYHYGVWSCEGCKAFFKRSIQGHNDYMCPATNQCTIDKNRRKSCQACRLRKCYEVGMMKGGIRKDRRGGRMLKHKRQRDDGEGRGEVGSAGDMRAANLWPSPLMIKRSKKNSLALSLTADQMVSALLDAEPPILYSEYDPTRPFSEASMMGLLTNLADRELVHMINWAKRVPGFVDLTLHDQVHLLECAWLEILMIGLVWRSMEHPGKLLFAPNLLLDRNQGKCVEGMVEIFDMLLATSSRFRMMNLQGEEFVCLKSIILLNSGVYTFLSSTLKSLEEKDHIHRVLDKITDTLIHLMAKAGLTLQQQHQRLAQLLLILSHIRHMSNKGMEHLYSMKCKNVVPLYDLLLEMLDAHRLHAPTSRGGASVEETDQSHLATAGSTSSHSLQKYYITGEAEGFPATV
Chain of Thyrotropin-releasing hormone receptor (Homo sapiens) (P34981 whole entry, looked up): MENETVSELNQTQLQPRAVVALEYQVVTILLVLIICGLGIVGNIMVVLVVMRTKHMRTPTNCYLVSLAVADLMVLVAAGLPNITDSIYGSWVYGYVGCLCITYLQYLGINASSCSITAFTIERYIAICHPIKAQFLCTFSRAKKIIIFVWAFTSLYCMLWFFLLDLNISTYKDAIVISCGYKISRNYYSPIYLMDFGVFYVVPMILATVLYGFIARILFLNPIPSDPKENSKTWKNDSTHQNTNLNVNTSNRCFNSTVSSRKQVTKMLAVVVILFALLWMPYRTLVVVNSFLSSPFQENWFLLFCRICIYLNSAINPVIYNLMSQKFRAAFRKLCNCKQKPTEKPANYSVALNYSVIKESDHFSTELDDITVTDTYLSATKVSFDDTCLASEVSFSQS
Chain of Thyrotropin receptor (Homo sapiens) (P16473 whole entry, looked up): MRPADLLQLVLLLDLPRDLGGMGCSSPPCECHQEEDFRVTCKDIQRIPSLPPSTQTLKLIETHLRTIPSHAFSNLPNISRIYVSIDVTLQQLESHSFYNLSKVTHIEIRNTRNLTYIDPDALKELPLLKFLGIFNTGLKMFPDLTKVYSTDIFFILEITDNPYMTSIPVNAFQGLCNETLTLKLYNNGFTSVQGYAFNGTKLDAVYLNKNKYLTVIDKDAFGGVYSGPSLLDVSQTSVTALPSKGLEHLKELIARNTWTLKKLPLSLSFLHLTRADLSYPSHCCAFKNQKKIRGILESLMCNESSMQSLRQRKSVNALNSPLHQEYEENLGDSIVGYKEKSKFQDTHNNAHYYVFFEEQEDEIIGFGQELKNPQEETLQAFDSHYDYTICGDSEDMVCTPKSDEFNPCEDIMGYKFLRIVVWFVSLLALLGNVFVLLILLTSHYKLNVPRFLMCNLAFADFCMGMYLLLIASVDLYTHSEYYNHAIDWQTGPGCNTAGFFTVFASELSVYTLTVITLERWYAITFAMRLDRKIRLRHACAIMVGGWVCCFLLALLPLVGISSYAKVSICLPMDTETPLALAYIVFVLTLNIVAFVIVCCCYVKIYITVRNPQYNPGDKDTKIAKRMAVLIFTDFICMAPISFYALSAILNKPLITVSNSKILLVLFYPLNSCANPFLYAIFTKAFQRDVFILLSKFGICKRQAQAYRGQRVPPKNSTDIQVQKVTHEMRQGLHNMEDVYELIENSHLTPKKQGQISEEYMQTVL
Chain of Estrogen receptor beta (Homo sapiens) (Q92731 whole entry, looked up): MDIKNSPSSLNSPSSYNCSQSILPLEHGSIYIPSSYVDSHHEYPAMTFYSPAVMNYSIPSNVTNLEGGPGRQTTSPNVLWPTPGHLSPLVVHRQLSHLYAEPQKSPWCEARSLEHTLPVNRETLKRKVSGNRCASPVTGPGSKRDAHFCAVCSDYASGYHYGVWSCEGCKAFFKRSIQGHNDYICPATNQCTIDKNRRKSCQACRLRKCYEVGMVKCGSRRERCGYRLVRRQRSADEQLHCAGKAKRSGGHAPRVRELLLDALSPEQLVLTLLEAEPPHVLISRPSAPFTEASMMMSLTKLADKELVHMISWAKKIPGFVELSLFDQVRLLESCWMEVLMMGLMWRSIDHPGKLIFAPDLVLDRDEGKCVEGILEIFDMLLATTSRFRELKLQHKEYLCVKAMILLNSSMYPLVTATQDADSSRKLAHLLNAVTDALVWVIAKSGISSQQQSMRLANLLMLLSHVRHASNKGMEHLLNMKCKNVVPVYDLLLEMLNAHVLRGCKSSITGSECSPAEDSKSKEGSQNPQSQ

For the compound `C[N+](C)(C)CC[N+]1(C)Cc2c(Cl)c(Cl)c(Cl)c(Cl)c2C1`, the Potency result in assay [1], in [2], in [4], in assay [5], in [6] and in assay [7] was “inactive” throughout. Also, the Potency result in [8], in [10], in assay [12], in assay [13] and in assay [14] was “inactive” in each case. Besides, the result in assay [3], in [9], in assay [11], in assay [15], in assay [16] and in assay [17] was inactive.
Turning to `O=C(O)c1cccc(C(=O)O)n1`, the Potency entry in assay [1], in [2], in [4], in [5], in assay [6] and in assay [7] was “inactive” each time. In addition, the Potency result in assay [8], in assay [10], in assay [12] and in assay [13] was “inactive” each time. For the same compound, the call in assay [3], in assay [9], in assay [11], in assay [18], in assay [15] and in [16] was inactive. Besides, the result in [17] was inactive.
For `COC[C@H](c1ccc(C(F)(F)F)cc1)N1CCN(C2(C)CCN(C(=O)c3c(C)ncnc3C)CC2)C[C@H]1C`, the Potency entry in assay [1], in assay [2], in assay [4], in assay [5], in assay [7] and in assay [8] was “inactive” each time. Also, the Potency entry in assay [10], in assay [12], in assay [13] and in assay [19] was “inactive” each time. Further, the compound was called inactive in assay [3], in assay [9], in assay [11], in [18], in assay [15] and in [16]. Besides, the compound was called inactive in assay [17]. In [6], the Potency was 2660 nM (active).
With `CC(C)c1cccc(O)c1`, the Potency result in assay [1], in assay [2], in [4], in assay [5], in assay [6] and in assay [7] was “inactive” in each case. The Potency result in [8], in assay [10], in assay [12], in assay [13] and in assay [14] was “inactive” in each case. Moreover, the result in [3], in assay [9], in assay [11], in [18], in assay [15] and in [16] was inactive. In addition, in assay [17], the compound was called inactive.
`Fc1ccccc1-c1ccccc1`: the Potency result in assay [1], in assay [2], in assay [4], in [5], in [6] and in assay [7] was “inactive” in each case. Also, the Potency result in assay [8], in [10], in [12], in assay [13], in assay [19] and in assay [14] was “inactive” each time. Moreover, the compound was classed as inactive in [3], in assay [9], in [11], in assay [18], in assay [15] and in assay [16].
Take `C=CCOCC(O)CS(=O)(=O)O` (stereo unspecified): the Potency entry in assay [1], in assay [2], in [4], in assay [5], in [6] and in [7] was “inactive” in each case. The Potency entry in assay [8], in assay [10], in assay [12], in [13] and in [14] was “inactive” in each case. For the same compound, the call in assay [3], in assay [9], in [11], in assay [18], in assay [15] and in assay [16] was inactive. In assay [17], the compound was called inactive.
